# Hits are enriched below; roughly 5.2% of the tested compounds scored in any of these assays.
# Yeast superoxide: caloric restriction mimetics inhibiting age-related superoxide in yeast. 330,000 tested, 0.18% active. AID 2690. superoxide response (% of plate mean), % at 10 µM. S. cerevisiae aged cells, superoxide DHE fluorescence; stronger effect = lower value;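 active means superoxide response under a set limit, about three screen SD below normal, cut at about 65% in these data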;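 further: yeast aged for seven days with compound at 30 °C before DHE staining; 100% = average MFI of all compound-treated wells on the plate with controls excluded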
# NRP1-CendR mod: alters CendR peptide binding to human NRP-1 | 360,000 tested, 0.85% active | FAM-RPARPAR peptide binding to NRP-1, fluorescence polarization | AID 602438 | O14786 | inhibition, % at 25 µM;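 active means inhibition or corrected inhibition above about 18%, plus a signal ratio from 0.5 to 1.5, limit read from the data, passing the limit was not always enough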
# APOBEC3A inh: blocks human APOBEC3A ssDNA deamination; P31941; recombinant A3A, FAM/TAMRA ssDNA deamination fluorescence; inhibition, % at 20 µM; 330,000 tested, 0.41% active; AID 493011;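 active means at least 40% inhibition at 20 µM here, with at most 30% in a related deaminase screen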;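 further: plate controls were A3A with DMSO for no effect and wells lacking A3A enzyme for full effect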
# Target sequence (P31941 whole entry, looked up): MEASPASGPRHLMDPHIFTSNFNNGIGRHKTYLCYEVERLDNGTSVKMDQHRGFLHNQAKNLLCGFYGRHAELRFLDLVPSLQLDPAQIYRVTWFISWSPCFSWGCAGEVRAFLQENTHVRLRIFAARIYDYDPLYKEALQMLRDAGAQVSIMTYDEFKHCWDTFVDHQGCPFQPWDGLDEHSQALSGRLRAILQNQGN
# M18AAP inhibitor: blocks P. falciparum M18 aspartyl aminopeptidase; 290,000 tested, 1.2% active; inhibition, % at 7.35 µM; recombinant PfM18AAP, H-Glu-NHMec fluorogenic cleavage;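 active means inhibition above the campaign mean inhibition over all tested compounds plus 3 SD, cut at about 28% in these data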;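 further: 0% = plate median of test compound wells and 100% = 2 mM ZnCl2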
# A3G deaminase: blocks human APOBEC3G single-stranded DNA deamination. AID 493012. recombinant A3G, ssDNA deamination FAM/TAMRA fluorescence. inhibition, % at 20 µM. Q9HC16. 330,000 tested, 0.28% active;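 active means inhibition of at least 40% at 20 µM, with no more than 30% in the related APOBEC3A deaminase screen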;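 further: plate controls were DMSO wells with A3G for no effect and wells lacking A3G enzyme for full effect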
# ALR H2O2 inh: blocks human ALR sulfhydryl oxidase activity; purified ALR, DTT oxidation, H2O2 HRP-luminol luminescence; inhibition, % (test concentration not listed); 290,000 tested, 3.8% active; AID 485317;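 active means mean replicate inhibition above about 79%, with every replicate also reaching it, limit read from the data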
# Target sequence (P55789 whole entry, looked up): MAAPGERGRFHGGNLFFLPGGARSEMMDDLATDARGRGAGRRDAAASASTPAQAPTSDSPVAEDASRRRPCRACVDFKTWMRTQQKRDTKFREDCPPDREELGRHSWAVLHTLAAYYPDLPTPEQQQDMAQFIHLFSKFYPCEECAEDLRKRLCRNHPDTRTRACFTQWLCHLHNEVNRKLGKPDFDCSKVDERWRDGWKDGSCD
# APOBEC3A confirm: confirmation of human APOBEC3A DNA deaminase inhibitors; shares compounds with APOBEC3A inh; recombinant A3A, ssDNA deaminase UDG fluorescence assay; inhibition, % at 20 µM; 1,400 tested, 63% active;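 active means inhibition reaching a set limit, 80% of the first screen's cutoff, at 20 µM in any replicate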;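 further: plate controls were DMSO wells with A3A for no effect and wells lacking A3A enzyme for full effect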
# UDG ctr A3A: inhibits UDG, flagging false APOBEC3A inhibitors; shares compounds with APOBEC3A inh; UDG counterscreen, FAM/TAMRA uracil oligo fluorescence; 1,000 tested, under 10 active; inhibition, % at 20 µM; AID 504714; call rule not given here
# Starred values were filed as active, the others as inactive; ? = inconclusive; · = not tested or not shown.
SMILES,Yeast superoxide,NRP1-CendR mod,APOBEC3A inh,M18AAP inhibitor,A3G deaminase,ALR H2O2 inh,APOBEC3A confirm,UDG ctr A3A
COc1ccc(NC(=O)NC2(C(=O)N3CCN4CCCC4C3)CCCCC2)cc1 (stereo not given),100,-2,-2,-2,-9,3,·,·
O=C(Nc1cccc(-c2cccc(Cl)c2)c1)C1CCN(Cc2ccc(CO)o2)CC1,104,6,1,-2,-6,19,·,·
CC(=O)Oc1ccc(/C=N/NC(=O)C2CCCN2S(=O)(=O)c2ccc(Cl)cc2)cc1 (stereo not given),108,-4,61*,-10,16,100*,71*,-4
Cc1cccc(N2CCN(c3nnc(C(F)(F)F)s3)CC2)c1,103,-7,4,-2,-5,-4,·,·
N/C(=N/S(=O)(=O)c1ccccc1)c1cccc([N+](=O)[O-])c1,114,6,45*,1,-7,-6,0,0
CN(C)S(=O)(=O)c1ccc(N2CCCC2)c(C(=O)Nc2ccc(F)cc2F)c1,108,2,41*,·,3,-4,1,·
Cc1cc(C(=O)O)ccc1-c1ccc(/C=C2\NC(=O)N(Cc3ccc(F)cc3)C2=O)o1,120,-21,58*,-3,26,10,44*,0
CCOc1cc(/C=C/c2cccc[n+]2C)ccc1OCC(=O)Nc1ccc(C)cc1,104,-5,87*,-1,22,-5,74*,-2
Cc1cccc2sc(NC(=O)C3CC3)nc12,99,-1,-4,5,-2,-10,·,·
CCOC(=O)c1nn(-c2ccccc2)c(C(=O)OCC)c1N,97,0,1,2,-1,12,·,·
CCSc1nc2ccc(N3C(=O)C4C5C=CC(C5)C4C3=O)cc2s1 (stereo not given),96,-3,60*,-1,5,-4,20,·
COc1ccccc1NC(=O)COC(=O)c1cc2c(s1)CCC2,·,-3,56*,·,6,·,46*,-1
COc1ccc(CSC(=N)N)cc1[N+](=O)[O-],95,1,5,-3,-1,·,·,·
CCC(C)N(C(=O)c1csnn1)C(C(=O)NC(C)(C)C)c1ccccc1 (stereo not given),95,1,62*,-7,-4,2,-9,0
Cc1ccc(OC(C)C(=O)Nc2ccc3c(c2)n(C)c(=O)n3C)c(C)c1 (stereo not given),102,-2,84*,-2,19,34,29,·
COc1cc(/C=C/c2cccc[n+]2C)ccc1OCC(=O)Nc1ccccc1C,103,6,82*,4,23,8,72*,0
CCC(=O)Nc1cccc(-c2nnc(SCC(=O)NCc3ccco3)n2C)c1,95,15,46*,0,21,-4,68*,3
COc1ccc(Cc2c(C(C)(C)C)nc3ccc(C)cn23)c(C)c1,·,-21,·,·,·,·,·,·
Cc1ccc(N2CC(C(=O)Nc3cccc(C(=O)NC4CC4)c3)CC2=O)cc1 (stereo not given),79,2,41*,·,7,·,23,·
COc1ccc(NC(=O)CSc2nnc(Cn3c(=O)sc4ccccc43)n2C)cc1,110,-1,-1,-2,-6,-4,·,·
CC12CCC(C(=O)NCc3ccc(F)cc3)(OC1=O)C2(C)C (stereo not given),94,-3,1,2,-5,·,·,·
O=C(Nc1cccnc1)c1ccc(Cl)c(S(=O)(=O)N2CCCCCC2)c1,107,8,1,-10,-3,-2,·,·
Cc1cc(/C=C2\SC(=O)N(C)C2=O)c(C)n1-c1ccc(S(N)(=O)=O)cc1,99,11,50*,6,16,2,63*,-1
CN(C)c1ccc(/C=N/N2C(=S)SC(C)(C)C2N(O)C(=O)Nc2ccc([N+](=O)[O-])cc2)cc1 (stereo not given),105,7,1,6,4,-8,·,·
CC(C)C[C@@H](CN)NC(=O)c1nc[nH]c1C(=O)N[C@@H](CC(C)C)C(=O)CNC[C@H](C)NC(=O)c1nc[nH]c1C(=O)N[C@@H](CC(=O)O)C(=O)O,·,-6,·,·,·,·,·,·
SMILES,Yeast superoxide,NRP1-CendR mod,APOBEC3A inh,M18AAP inhibitor,A3G deaminase,ALR H2O2 inh,APOBEC3A confirm,UDG ctr A3A
CCN1CCN(c2ccc(S(=O)(=O)N3CCCCC3)cc2NC(=O)COc2ccc(F)cc2Cl)CC1,95,-16,56*,-13,11,-3,53*,-4
Cc1cc(C)cc(OCC(=O)N2N=C(C(F)(F)F)CC2(O)C(C)(C)C)c1 (stereo not given),107,-10,56*,-3,19,-7,48*,-1
COc1ccc(CN=Cc2c(C(=O)O)[nH]c3ccccc23)cc1,103,-4,2,-12,-3,1,·,·
Oc1ccccc1-c1nc2cnccn2c1Nc1ccc2c(c1)OCCO2,91,-9,-3,-1,-4,69,·,·
COc1ccc(N(Cc2cc3cc(C)ccc3[nH]c2=O)C(C)=O)cc1,76,-9,47*,2,-4,0,-3,0
CC(=O)Nc1nnc(SCc2ccc(C(=O)Nc3ccccc3F)cc2)s1,88,7,48*,-2,19,-6,53*,3
O=C(COC(=O)c1cccnc1Cl)c1ccc(Cl)cc1Cl,91,0,1,-1,-5,-22,·,·
Cc1ccc(NC(=O)CN(c2ccccc2F)S(C)(=O)=O)cc1,113,-1,52*,-2,3,-2,-2,·
CN(C)CC(C)(C)CNC(=S)Nc1cc(S(=O)(=O)N2CCOCC2)ccc1Cl,93,2,3,1,-2,14,·,·
COCCN1Cc2cccc(C(=O)NCc3ccccc3OC)c2C1=O,85,-10,96*,-15,-1,-2,-1,-4
COC(=O)CCc1ccc(O)cc1,98,-6,-4,-3,-4,14,·,·
C=CCN(CC=C)S(=O)(=O)c1ccc(C(=O)Nc2nnc(COC)o2)cc1,86,-4,-2,1,-5,?,·,·
C[N+]1(C)CCC(=C2c3ccccc3CC(=O)c3sccc32)CC1,109,7,52*,16,28,2,53*,·
COc1ccc(C2(C)NC(=O)N(CC(=O)Nc3ccc4c(c3)CCC4)C2=O)cc1OC (stereo not given),90,-3,-2,·,-8,2,·,·
Cc1cc([N+](=O)[O-])c(C)cc1-c1ccc(/C=N/n2cnnc2)o1,100,-8,-3,15,-5,-16,·,·
CCN(CC)CCNC(=O)c1ccc(NC(=O)C2CC(=O)N(c3ccc4c(c3)OCCO4)C2)cc1 (stereo not given),98,18,48*,·,5,-3,52*,-4
O=C(N/N=C/c1cc(Cl)cc(Cl)c1O)c1ccncc1,94,140,0,8,-4,1,·,·
CCc1ccc(C(=O)N2CCN(c3ccc(NC(=O)c4cccnc4)cc3)CC2)cc1,112,8,-1,-7,-8,5,·,·

# Screening data deposited in PubChem by several laboratories.
